Platelet DG rel: platelet dense granule release activity. human platelet-rich plasma, SFLLRN dense granule ATP release, luminescence. inhibition, %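 (compounds screened at 7.5 µM in platelet-rich plasma)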. 300,000 compounds, 0.22% hits. AID 1663;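 active = mean replicate score, as percent of positive control, at or above 50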
Rtt109 Vps75: inhibitors of Candida albicans Rtt109/Vps75 histone acetyltransferase; Q5AAJ8; purified Rtt109/Vps75, ThioGlo CoA-SH fluorescence, 4 h; inhibition, % at 34.9 µM; 330,000 compounds, 0.16% hits;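 active = inhibition of at least 50% in every replicate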
Target sequence (Q5AAJ8 whole entry, looked up): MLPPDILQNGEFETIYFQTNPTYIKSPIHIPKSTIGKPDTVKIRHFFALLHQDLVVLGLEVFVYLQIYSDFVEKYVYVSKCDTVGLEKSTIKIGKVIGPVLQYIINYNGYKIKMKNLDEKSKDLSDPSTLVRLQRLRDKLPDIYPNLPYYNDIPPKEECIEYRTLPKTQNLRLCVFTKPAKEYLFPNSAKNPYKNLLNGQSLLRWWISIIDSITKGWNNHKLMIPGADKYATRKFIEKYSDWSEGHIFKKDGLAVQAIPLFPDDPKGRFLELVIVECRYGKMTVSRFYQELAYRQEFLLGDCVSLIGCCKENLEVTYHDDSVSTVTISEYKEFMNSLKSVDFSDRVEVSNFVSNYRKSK
WT yeast gro inh: growth inhibition of WT yeast, mitochondrial fusion screen; mitochondrial fusion phenotypic screen, WT strain; inhibition, % at 10 µM; 190,000 compounds, 2.1% hits; AID 1362; in the data active = inhibition above about 58%; tested in S. cerevisiae
PHOSPHO1 inh: inhibitors of human PHOSPHO1 phosphatase. Q8TCT1. 290,000 compounds, 1.1% hits. recombinant PHOSPHO1, absorbance phosphatase assay. inhibition, % at 13.3 µM; in the data active = inhibition above about 60%
Target sequence (Q8TCT1 whole entry, looked up): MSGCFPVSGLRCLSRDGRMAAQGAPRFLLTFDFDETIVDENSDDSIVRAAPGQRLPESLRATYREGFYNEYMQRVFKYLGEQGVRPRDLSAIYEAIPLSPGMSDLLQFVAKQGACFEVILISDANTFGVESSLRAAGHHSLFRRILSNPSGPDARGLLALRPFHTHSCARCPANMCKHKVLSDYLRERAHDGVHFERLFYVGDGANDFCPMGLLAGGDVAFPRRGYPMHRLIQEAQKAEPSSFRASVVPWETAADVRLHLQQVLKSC
SKKanGAS inh: SKKanGAS growth inhibition; S. pyogenes SKKanGAS, kanamycin growth, BacTiter-Glo, 6 h; AID 1662; 300,000 compounds, 1.3% hits; inhibition, % at 7.5 µM;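 active = mean replicate score, as percent of positive control median, at least 50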;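 note: strain carries kanamycin resistance gene driven by streptokinase promoter and grows in 40 µg/ml kanamycin; loss of luminescence reflects streptokinase promoter inhibition or plain growth inhibition; 0% = median of DMSO wells and 100% = positive control at its reference dose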
TPT1 inhibitor: C. albicans TPT1 enzyme inhibition; recombinant caTPT1, FP RNA substrate dephosphorylation; inhibition, % at 5 µM; 300,000 compounds, 0.81% hits; AID 1962;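 active = inhibition above the mean of all tested compounds plus 3 SD, set per screening campaign, cut at about 24% in these data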;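 note: plate controls were DMSO alone for no effect and ferristatin control at 100 nM for full effect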
* marks the source's active call; other numbers are inactive results; . = not tested or not shown. Compounds with a hit are over-represented: about 3.9% of the library has one in this group of screens.

SMILES | Platelet DG rel | Rtt109 Vps75 | WT yeast gro inh | PHOSPHO1 inh | SKKanGAS inh | TPT1 inhibitor
CN(CC(=O)Nc1ccccc1Br)C(=O)c1ccccc1OCc1ccccc1Cl | . | -6 | . | . | . | .
Fc1cccc(Cl)c1C1Nc2cccc3cccc(c23)N1 | 7 | 10 | . | . | 25 | 2
C=CCSc1nnc2c(n1)OC(c1cccnc1)Nc1ccccc1-2 (centres undefined) | -3 | 12 | 0 | 82* | -3 | -1
C=CCn1c(SCc2ccc(C#N)cc2)nnc1-c1cccc(OC)c1 | 4 | 7 | -2 | 13 | -6 | 3
COc1ccc(O)c(/C=N/Nc2nc(Nc3ccccc3)nc(-n3nc(C)cc3C)n2)c1 | -1 | -1 | 16 | 2 | 103* | -3
O=C(/C(=C/O)N=Nc1ccccc1)c1ccncc1 | -2 | 0 | 2 | 13 | -8 | 1
NC(=O)c1sc2nc(-c3cccs3)ccc2c1N | 9 | 9 | . | 25 | 4 | 19
CCN(CC(=O)Nc1ccc(NC(C)=O)cc1)C(=O)c1ccc(=O)n(C)n1 | . | -2 | . | . | . | .
NCCc1c(-c2ccccc2)n(-c2ccccc2)c2ccccc12 | 14 | 15 | 87* | 32 | -1 | .
CCN(CC(=O)Nc1c(F)cccc1F)C(=O)Cc1ccc(S(=O)(=O)N2CCOCC2)s1 | . | -8 | . | . | . | .
CN(C)S(=O)(=O)c1ccc(N2CCCC2)c(C(=O)N2CCN(S(=O)(=O)c3ccccc3F)CC2)c1 | -3 | 3 | . | . | 18 | 0
CC1CCCC(NC(=S)NC(=O)c2ccccc2Br)C1C (centres undefined) | -1 | -5 | 63* | 3 | 20 | -2
COc1ccc(NC(=O)c2nc[nH]c2C(=O)N[C@@H](CC(C)C)C(=O)OC(C)(C)C)cc1 | -20 | 9 | . | 25 | 76* | -3
O=C(NCc1n[nH]c(=S)n1-c1ccc(F)cc1)c1ccc(S(=O)(=O)N2CCCC2)cc1 | -2 | -7 | . | 96* | 6 | -1
Cc1oc(-c2ccccc2F)nc1CN1CCC(C(=O)NCCC2=CCCCC2)CC1 | -3 | 15 | 98* | 14 | 3 | -1
Cc1cccc(NC(=O)CNC(=O)COC(=O)C2CC2C)c1C (centres undefined) | . | -2 | . | . | . | .
Cc1ccc(NC(=O)COC(=O)c2ccc([N+](=O)[O-])s2)c(C)c1 | -7 | 1 | 1 | -6 | -4 | -4
Cc1ccc(C)c(SCC(=O)Nc2nnc(-c3ccccc3)o2)c1 | 0 | 2 | 73* | 31 | 82* | 4
CN(Cc1ccccc1Cl)C(=O)CCNC(=O)c1ccco1 | . | 6 | . | . | . | .
COc1ccc(OC)c(S(=O)(=O)Nc2ccc(F)cc2)c1 | -2 | -8 | -4 | 12 | 14 | -3
O=C(NC(=S)Nc1cc([N+](=O)[O-])ccc1O)c1ccc2c(c1)OCO2 | 12 | 6 | . | -8 | 79* | 1
CCS(=O)(=O)N1Cc2ccccc2CC1C(=O)Nc1nnc(SCc2ccc(C#N)cc2)s1 (centres undefined) | 1 | -9 | 8 | -14 | 60* | -5
O=C(COc1ccc(S(=O)(=O)NC2CCCCC2)cc1Cl)NCC1CCCO1 (centres undefined) | -7 | 3 | -1 | 4 | -15 | -4
CC(C)C1Cc2c(sc3[nH]c(=S)n(Cc4ccccc4)c(=O)c23)CO1 (centres undefined) | -10 | 12 | 61* | 23 | 82* | -8
CCOC(=O)c1c(NC(=O)COC(=O)c2ccc(C)s2)sc2c1CC(C)(C)NC2(C)C | -9 | 29 | . | . | 63* | 0
SMILES | Platelet DG rel | Rtt109 Vps75 | WT yeast gro inh | PHOSPHO1 inh | SKKanGAS inh | TPT1 inhibitor
CCn1c(COc2cc(C)cc(C)c2)nnc1SCC(=O)N1CCN(c2ccccc2)CC1 | 1 | -9 | 23 | 73* | -1 | 1
O=C1COc2ccc(C(=O)COC(=O)c3ccc(F)cc3Cl)cc2N1 | . | 4 | . | . | . | .
CC(C)C[C@H](NC(=O)c1nc[nH]c1C(=O)NC1CCN(C(=O)OC(C)(C)C)CC1)C(=O)OCc1ccccc1 | 3 | 9 | 45 | 1 | 73* | -4
COc1cc(/C=N/NC(=O)C(=O)NCc2ccco2)cc(Br)c1O | -1 | 21 | . | 85* | 10 | 0
CC1CCCc2sc3nc(NCc4ccco4)n4ncnc4c3c21 (centres undefined) | . | 3 | 79* | -15 | . | 5
O=C1Nc2ccccc2N(O)N1c1ccc(Cl)cc1 | 0 | -14 | -8 | 8 | 0 | 0
NC(=O)c1cc(Cl)ccc1OCC(=O)NC1CC1 | . | 1 | . | . | . | .
CCOCCCN(C(=O)Cn1nnc(-c2ccc(C)o2)n1)C(C(=O)NC1CCCC1)c1ccco1 (centres undefined) | -5 | 13 | . | 28 | 3 | 2
CCC(C)n1c(SCc2ccccc2)nc2ccsc2c1=O (centres undefined) | 7 | 22 | 65* | 16 | 2 | -2
COc1cccc(C(=O)NCCS(=O)(=O)N(C)Cc2ccccc2)c1 | -1 | 1 | . | . | -8 | 0
CC(=O)Nc1ccc(NC2=CC(=O)c3ccccc3C2=O)cc1 | 3 | 1 | . | . | 2 | -3
O=C(NCc1cc([N+](=O)[O-])ccc1O)c1cc(-c2ccncc2)nc2ccccc12 | 9 | -5 | . | 10 | 11 | -2
COc1ccc(-c2csc(Nc3ccc(C)cn3)n2)cc1 | 0 | -1 | 58* | 37 | -2 | 0
Cn1cccc1C1CCCN1CC(=O)Nc1ccc(C(N)=O)cc1 (centres undefined) | . | 4 | . | . | . | .
Cc1ccc(NC(=S)NCCC2=CCCCC2)cc1 | 4 | 7 | 68* | -1 | 7 | -1
O=C(CN1C(=O)NC(CCc2ccccc2)C1=O)Nc1cccc(Br)c1 (centres undefined) | . | -2 | . | . | . | .
COc1cc(OC)cc(C(=O)NC(=S)NNC(=O)[C@H]2C[C@@H]2c2ccccc2)c1 | 4 | -2 | . | 34 | 105* | -4
CC(C)(C)c1ccc(C(=O)N/C(=C\c2cccs2)C(=O)N2CCOCC2)cc1 | 21 | -5 | . | 19 | -1 | -4
C=CCn1c(SCC(=O)NCCc2ccccc2)nnc1C(C)NC(=O)c1cccs1 (centres undefined) | -2 | -3 | -4 | -3 | -10 | 0
CCC(=O)Nc1nc2ccccc2n1CCN1CCOCC1 | -4 | 3 | 1 | 5 | -3 | -1
COCCNc1nc(SCc2ccccc2)nc2sc3c(c12)CCC3 | 1 | -5 | 43 | 19 | 27 | -1
O=C(O)c1ccc(CSc2nc(-c3ccccc3)cc(C(F)(F)F)n2)cc1 | -2 | 6 | 43 | 3 | 31 | -1
CC1CN(C(=O)Cn2cc(S(=O)(=O)CC(=O)N3CCOCC3)c3ccccc32)CC(C)O1 (centres undefined) | -6 | 6 | . | 66* | 2 | 0
C=C[C@](C)(CC[C@@]1(C)C(C)CC(OC2OC(C)C(OC3OC(COC(C)=O)C(O)C(O)C3O)C(O)C2O)[C@@]2(C)C(C)=CCCC12)OC1OC(C)C(O[C@@H]2O[C@@H](C)C(O)C(O)[C@H]2O)C(O)C1O (some centres undefined) | . | 18 | . | . | . | .
CCOc1ccc(Nc2nc(Cc3nnc(SCC(=O)NCC4CCCO4)n3C)cs2)cc1 (centres undefined) | 6 | 5 | -3 | 62* | -1 | 5
Cc1ccc(/C=N/Nc2ccnc3cc(Cl)ccc23)c(C)c1 | -7 | -5 | 98 | -9 | 95* | 0
O=C(COc1c(Br)cc(Br)c2cccnc12)N1CCc2ccccc2C1 | -2 | -6 | 65* | 10 | 28 | 2
CC1CCCC(NC(=O)CCNC(=O)c2ccc([N+](=O)[O-])cc2)C1C (centres undefined) | 23 | -1 | . | 41 | 2 | -1
